Reference: PubChem BioAssay (NCI)
“And” between values parts separate entries of the source, which are not always exact repeats. Equal entries are not always repeated. About 83,000 compounds went through this panel and 20% of them were active in at least one assay; those are over-represented in the sample as a whole.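 Step 1: grow cells in 96-well plates. Step 2: add test compound at a single concentration. Step 3: incubate 48 h. Step 4: record percent growth.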 The source made the active and inactive calls. Rule for the calls: active = growth percent below 10; inactive = the rest.

tested on: SK-MEL-28 melanoma; experiment: NCI-60 one-dose screen, 48 h (100 = growth as untreated, 0 = no growth, -100 = all killed); conditions: 10 µM unless noted

SMILES	growth
O=[N+]([O-])c1ccc(/C=N\NC(=S)Nc2ccc(F)cc2)cc1	103% (inactive) and 104% (inactive)
CCN(CC)C(=O)c1cccnc1	111% (inactive)
CN1CCN(CCC=C2c3ccccc3Sc3ccc(S(=O)(=O)N(C)C)cc32)CC1	-54.1% (active) and -73.3% (active)
Oc1nc(NCCc2ccccc2)sc1/C=C1\C=Nc2ncccc21	0.815% (active) and 16% (inactive)
COc1cc2nc(N3CCN(C(=O)C4COc5ccccc5O4)CC3)nc(N)c2cc1OC (configuration not stated)	99.9% (inactive) and 102% (inactive) and 107% (inactive)
c1ccc2cc(C[n+]3ccn(Cc4ccc5ccccc5n4)c3)ccc2c1	8.97% (active) and 41.2% (inactive)
COc1ccc(Cn2c(NCCN=C(N)N)nc(=O)n(Cc3ccc(F)cc3)c2=O)cc1	103% (inactive) and 97.9% (inactive)
O=C(N/N=C/c1cccc2ccccc12)C1CC1	111% (inactive) and 104% (inactive)
CC(C)CNC(=O)c1ccccc1C(=O)NC1(C(=O)NCC(C)C)CCCC1	117% (inactive) and 115% (inactive)
Cn1c(=O)n(-c2ccc(C(C)(C)C#N)cc2)c2c3cc(-c4cnc5ccccc5c4)ccc3ncc21	-1.82% (active) and 1.77% (active)
CN(C)c1ccc(C(Cc2ccc3ccccc3n2)Cc2ccc3ccccc3n2)cc1	74.9% (inactive) and 92.8% (inactive)
Cc1ccc(S(=O)(=O)Nc2ccc3cc([N+](=O)[O-])ccc3c2[N+](=O)[O-])cc1	89.7% (inactive) and 115% (inactive)
